Assay results as given in PubChem BioAssay AID778 (Sanford-Burnham Center for Chemical Genomics, 2007).
About 20,000 (21%) of roughly 96,000 compounds were called active. Only a sample is shown. A number with no mark means an inactive call.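 The calls were made as follows: active = CYP2C19 inhibition above a set limit at 5 µM in the primary screen (cut at about 50% in these data); inactive = the rest.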 Non-standard residues stand in square brackets, D forms with d. Residues, ends and D or L forms follow the SMILES beside them. ξ: configuration not given here. ξV = CC(C)C(N)C(=O)O

The compounds below were run against Cytochrome P450 2C19 (Homo sapiens) (UniProt P33261) (assay: blockers of cytochrome P450 2C19 activity – biochemical, luminescence, ADME assay, primary screen (AID 778;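 also: plate controls were negative control wells for no effect and 2.5 mM tranylcypromine positive control for full effect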)). Conditions: CYP2C19 Supersomes, luciferin-H EGE luminescence, 30 min; at 5 µM; hits give high values.
Chain of Cytochrome P450 2C19 (Homo sapiens) (P33261 whole entry, looked up): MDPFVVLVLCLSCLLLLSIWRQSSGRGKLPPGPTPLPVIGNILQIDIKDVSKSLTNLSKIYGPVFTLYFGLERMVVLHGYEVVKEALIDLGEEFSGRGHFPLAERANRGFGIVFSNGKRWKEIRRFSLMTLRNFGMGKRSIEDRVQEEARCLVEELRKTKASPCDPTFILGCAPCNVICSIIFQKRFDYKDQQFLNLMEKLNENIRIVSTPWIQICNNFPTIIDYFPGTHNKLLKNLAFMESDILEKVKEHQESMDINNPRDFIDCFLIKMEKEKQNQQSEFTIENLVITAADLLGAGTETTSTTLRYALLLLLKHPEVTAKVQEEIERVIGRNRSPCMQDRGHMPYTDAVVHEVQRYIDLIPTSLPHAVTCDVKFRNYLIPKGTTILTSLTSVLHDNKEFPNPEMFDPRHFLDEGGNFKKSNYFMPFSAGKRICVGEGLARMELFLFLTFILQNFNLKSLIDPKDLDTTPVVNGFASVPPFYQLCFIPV

Row | SMILES | inhibition
1 | Cc1nc(N2CCOCC2)nc2c1CCCC2 | 28.5%
2 | CCOC(=O)Cn1c(=O)oc2cc(S(=O)(=O)N(C)Cc3ccco3)ccc21 | 14.9%
3 | O=C(Nc1cc(C(F)(F)F)ccc1Cl)c1cc2nc3c(c(C(F)(F)F)n2n1)CCCC3 | 7.6%
4 | CC(=O)NC(C(=O)NCC(N)=O)C(C)C (centres undefined) (Ac-[ξV]-Gly-NH2) | -4%
5 | CC(C)c1cc(C(=O)O)on1 | -10.8%
6 | CCOC(=O)C1C(=O)NC(N2CCN(c3ccccc3)CC2)=NC1c1ccco1 (centres undefined) | 6.9%
7 | CN(C)CCCNC(=O)c1ccc2[nH]c3ccccc3c2c1 | 10.5%
8 | CCCS(=O)(=O)N1CCCC(C(=O)N2CCN(c3ccccc3)CC2)C1 (centres undefined) | -4.5%
9 | O=c1/c(=C/c2ccc(CNS(=O)(=O)c3ccccc3)o2)sc2n1CCN=2 | 52.4% (active)
10 | CCOc1ccccc1Nc1nnc(SCc2ccc(C(=O)OC)o2)s1 | 43%
11 | C=CCn1c(SCC(=O)c2ccc(Br)cc2)nnc1C(C)NC(=O)Cc1ccc(OC)cc1 (centres undefined) | 11.6%
12 | COc1cccc2cc(C(=O)N(C)C)c(=O)oc12 | -22.6%
13 | CC1=CC(C)(C)NC(=S)N1c1ccccc1 | 58.1% (active)
14 | CCCCNC(=S)NNC(=O)c1cc(C)on1 | 26.1%
15 | Cc1nnc(SCC(=O)N2CCN(c3ccccc3)CC2)n1-c1ccccc1 | -4.9%
16 | O=C(NCCc1ccccc1)c1ccc(OCCOc2ccccc2)cc1 | -7.8%
17 | Cc1ccc(Oc2ccc(N)cc2)cc1 | 87.9% (active)
18 | CCOc1cc2[nH]c(=S)n(CCCN3CCCC3=O)c(=O)c2cc1OCC | 6.7%
19 | O=C(CN(c1ccccc1)S(=O)(=O)c1ccc(Cl)cc1)Nc1ccccc1C(=O)N1CCCC1 | 86.7% (active)
20 | O=C(Nc1ccc(Cl)cc1)N1CCc2[nH]c3ccccc3c2C1 | 13.4%
21 | COc1cc(SC)ccc1C(=O)NCCOc1ccccc1Cl | 94.9% (active)
22 | CCOC(=O)N1CCN(S(=O)(=O)c2cc(Br)cc3c2N(C(=O)C2CC2)CC3)CC1 | 30.1%
23 | CCOC(=O)c1[nH]cnc1C(=O)NC1CCCCC1 | 18.3%
24 | COc1ccc(N2C(=O)C3CCCN3C2c2cccs2)cc1 (centres undefined) | 29.5%
25 | COC(=O)c1cc(NC(=O)C2C3C=CC(C3)C2C(=O)O)cc(C(=O)OC)c1 (centres undefined) | 2.5%

Row | SMILES | inhibition
26 | O=S(=O)(c1cccs1)N1CCN(Cc2ccccc2)CC1 | 98.1% (active)
27 | O=C1CCCN1CCCNc1ncnc2c1[nH]c1ccccc12 | 39%
28 | C=CCSC1=C(C#N)C(c2cc(Br)c(O)c(OC)c2)CC(=O)N1 (centres undefined) | 67.5% (active)
29 | CC1CSc2nnc(CCc3ccccc3)n21 (centres undefined) | 2.1%
30 | Cc1cc(=O)n2nc(N3CCCC3C(=O)NCCCN3CC(C)CC(C)C3)sc2n1 (centres undefined) | 2.4%
31 | COCCOC(=O)C1=C(C)NC(=O)CC1c1cc2c(cc1Br)OCO2 (centres undefined) | 83.7% (active)
32 | CC(=O)Nc1ccccc1OC(=O)N1CCOCC1 | 0.3%
33 | CCCc1nc2oc3c(OCC)ncnc3c2c2c1COC(C)(C)C2 | -9.9%
34 | Cc1ccc(S(=O)(=O)N2CCOCC2)cc1C(=O)NCc1ccc(F)cc1 | 15.3%
35 | COc1ccc(-c2nnc(SCC(=O)c3cccs3)o2)c(OC)c1 | 14.1%
36 | O=C(Nc1ccc2c(c1)OCCO2)C(c1ccc(F)cc1)N1CCCCC1 (centres undefined) | 56.5% (active)
37 | COc1ccc(C)cc1-n1nnnc1SCC(=O)c1cc(C)n(Cc2ccco2)c1C | 98.7% (active)
38 | O=C(c1ccccc1)N1CCN(c2ccc([N+](=O)[O-])c(NCc3ccco3)c2)CC1 | 82.3% (active)
39 | CCOc1ccccc1NC(=O)C1CCN(S(=O)(=O)c2c(C)nn(C)c2C)CC1 | 44.7%
40 | Cc1nc(SCC(=O)c2ccccc2)c([N+](=O)[O-])[nH]1 | 23.7%
41 | CC1CC(C)CN(CC(=O)N2c3ccccc3CCc3ccccc32)C1 (centres undefined) | 24.7%
42 | COc1cccc(OCCOc2cccc(/C=N/n3cnnc3)c2)c1 | 54.7% (active)
43 | CCOC(=O)N1CCN(C(=O)CNC(=O)Cc2ccc(Cl)cc2)CC1 | 5.9%
44 | Cc1ccc(F)cc1NC(=O)c1cccc(N(C)C)c1 | 8.6%
45 | Cc1ccc(C(=O)CSc2nnc(Cn3nnc4ccccc43)n2C)cc1 | 13.9%
46 | COc1cccc(OC)c1C(=O)Nc1ccc(N2CCCCC2)cc1 | -3.6%
47 | Cc1ccc(CC2CC(=O)N(c3ccc4c(c3)OCCO4)C2=O)cc1 (centres undefined) | 62.6% (active)
48 | CS(=O)(=O)N(C(=O)NC(=O)NC1CCS(=O)(=O)C1)C1CCCCC1 (centres undefined) | -6.1%
49 | Cc1cccc(NC(=O)CSc2nnc(NC(=O)CN3CCOCC3)s2)c1 | 0.9%
50 | COc1ccc(OC)c(N=Cc2c(O)[nH]c3ccccc23)c1 | 7.7%

Row | SMILES | inhibition
51 | CCCCOC(=O)Cn1c(=N)n(CCN(CC)CC)c2ccccc21 | -29.6%
52 | CN1CC(c2ccccc2)C2(COc3ccccc3C2=O)C12C(=O)Nc1ccccc12 (centres undefined) | 46.7%
53 | CC(C)C(c1nnnn1C1CCCC1)N1CCN(c2ccccc2F)CC1 (centres undefined) | 8%
54 | CN(CCCC(=O)Nc1nccs1)S(=O)(=O)c1ccc(Cl)cc1 | 51% (active)
55 | Cc1ccc(S(=O)(=O)NCCSC(C)(C)C)cc1 | 11.6%
56 | COc1ccc(N2C(=O)CCC(C(=O)N(C)C3CCCCC3)C2c2ccc(OC)c(OC)c2)cc1 (centres undefined) | 20.3%
57 | CC(C)c1cc(C(N)=O)c(NC(=O)c2cccc(COc3ccc(Br)cc3)c2)s1 | 5.8%
58 | CCCN1Cc2cccc(C(=O)Nc3ccc(S(=O)(=O)N4CCCCCC4)cc3)c2C1=O | 18.8%
59 | O=C(Nc1ccccc1Cl)N1CCN(c2ccc3nncn3n2)CC1 | 24.1%
60 | O=C(NC1CCc2ccccc21)C12CN(Cc3ccccc3)CC1C(c1cccc([N+](=O)[O-])c1)=NO2 (centres undefined) | 14.2%
61 | CSCCC(NC(=O)C1CCC(C)CC1)C(=O)NCc1ccco1 (centres undefined) | 8.2%
62 | CC(C)(C)c1cc(=O)n2c(nc3ccccc32)[nH]1 | 12.3%
63 | Cc1c(-c2ccccc2)cn2c1-c1ccc(C)n1CC2 | 1.7%
64 | CC(=O)Nc1ccc(S(=O)(=O)N2CCN(C3CCCCCCC3)CC2)cc1 | 25.7%
65 | Cc1nn(-c2ccccn2)c2c1C(c1ccncc1)C1=C(CC(C)(C)CC1=O)N2 (centres undefined) | 98.7% (active)
66 | NC(=O)c1ncc(C(F)(F)F)cc1Oc1ccc(F)cc1 | 31.9%
67 | Cc1ccc(S(=O)(=O)N2C3C=CC(C3)C2C(=O)O)cc1 (centres undefined) | 10.3%
68 | Cc1ccc(S(=O)(=O)N2CCCC2C(=O)NCc2ccco2)cc1 (centres undefined) | 81.7% (active)
69 | CCn1c(=O)cc(O)c2ccccc21 | -18.1%
70 | CC1(C)CC(=O)C=C(NCCCNC2CCCCC2)C1 | 9.8%
71 | Cn1cccc1Cc1nnc(SCC(=O)NCCc2ccccc2)n1-c1ccc(F)cc1 | 59.6% (active)
72 | Cc1ccccc1CS(=O)(=O)CC1(O)CCN(C(=O)c2cccc(C(F)(F)F)c2)CC1 | 19.1%
73 | Cc1nc(SCC(=O)Nc2cc(C)on2)c2c(C)c(C)sc2n1 | 9.2%
74 | N#Cc1ccc(C(c2nnnn2CCc2ccccc2)N2CCCCCC2)cc1 (centres undefined) | 20.5%
75 | Cc1nnc(SCC(N)=O)n1CC1CCCO1 (centres undefined) | 8%

Row | SMILES | inhibition
76 | Cc1cccn2c(=O)c3cc(C#N)c(=O)n(CCCN4CCOCC4)c3nc12 | 61.4% (active)
77 | CCCOC(=O)c1[nH]c2c(c1C)C(=O)CC(c1cccs1)C2 (centres undefined) | 39.9%
78 | O=c1c(-c2ccc3c(c2)OCCO3)c(C(F)(F)F)oc2cc(O)cc(O)c12 | 25%
79 | CCOC(=O)CNC(=O)CSc1nnc(COc2ccc(Cl)cc2)n1CC | 14.7%
80 | N#Cc1c(NC(=O)CSc2nc3ccccc3c(=O)n2Cc2ccco2)sc2c1CCCC2 | -5.2%
81 | O=C(Cn1c(=O)sc2ccccc21)Nc1ccc2c(c1)OCCO2 | 7.6%
82 | Cc1c(C#N)c2ncn(CC#N)c(=O)c2n1-c1ccccc1 | -12.1%
83 | COc1cccc(N2C(=O)C3CCCN3C2c2ccc(F)cc2)c1 (centres undefined) | -0.1%
84 | CC(=O)N1Cc2ccccc2CC1C(=O)O (centres undefined) | -21.6%
85 | CCNc1nc(NCC)nc(N(C)n2cnnc2)n1 | -6%
86 | CC1CCC(NC(=O)c2ccc(N3CCCC3=O)cc2)CC1 (centres undefined) | -0.4%
87 | O=C(C1CCCO1)N1CCC(c2nc3ccccc3[nH]2)CC1 (centres undefined) | 20.9%
88 | O=C(CSCc1c(F)cccc1Cl)NCC1CCCO1 (centres undefined) | 52.6% (active)
89 | O=C(Nc1ccc(S(=O)(=O)N2CCc3ccccc3C2)cc1)c1ccccc1 | 0.3%
90 | COc1ccccc1NC(=O)/C=C/C(N)=O | -0.2%
91 | COC(=O)c1ccc(Sc2ccc(F)cc2)c(N)c1 | 94.3% (active)
92 | O=S(=O)(c1ccccc1)N(CC(O)CN1CCCCC1)c1ccccc1 (centres undefined) | 17.7%
93 | CCc1c(O)nc(SCC(=O)Nc2ccccc2)n(C(C)CC)c1=O (centres undefined) | 0.7%
94 | Cc1ccc(OCC(=O)Nn2cnc3ccccc32)cc1 | 17.2%
95 | COc1ccccc1C(=O)Nc1nc2nc(-c3ccccc3)cc(=O)n2[nH]1 | 7.1%
96 | CSc1nnc(-c2ccncc2)n1CCCN1CCCC1=O | -0.2%
97 | Cn1cc(S(=O)(=O)N2CCN(c3ccc(F)cc3)CC2)c(=O)n(C)c1=O | 26.4%
98 | C=CCN(N=Nc1cccc([N+](=O)[O-])c1)c1cccc([N+](=O)[O-])c1 | 19.3%
99 | COC(=O)c1ccc(CSc2ccc3nnc(-c4ccccc4)n3n2)o1 | 63.7% (active)
